Compounds with a hit are over-represented: about 7.9% of the library has one in this group of screens.
LASV entry inh: qHTS for Inhibitors of binding or entry into cells for Lassa Virus; Lassa virus pseudotype entry inhibition, cell reporter; Potency, µM (series often up to 37.9 µM), without a hit: at the top dose activity change, negative = inhibition, hits mostly inhibitors; 300,000 compounds, 1.2% hits; AID 540256, 2011; calls by dose curve; tested in HEK293 cells; note: potency is the fitted concentration of half-maximal effect; nearly all actives have a fitted effect of over 50% in size
HCMV antiviral: qHTS Assay for inhibitors of the human cytomegalovirus (HCMV); 410,000 compounds, 4.5% hits; activity change, negative = inhibition, % at 57.5 µM; HFF cells, HCMV-luciferase reporter, 72 h; active compounds read low; in the data active = activity change below about -60%; inconclusive = no clear call, values can overlap the other calls; inactive = above about -39%
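Human foreskin fibroblasts infected with luciferase-reporter HCMV at MOI 1 PFU/cell, compounds at two doses. Luciferase measured 72 h post infection; normalized to buffer-only basal and Salinomycin (10uM) controls.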
MARV entry inh: qHTS for inhibitors of binding or entry into cells for Marburg Virus | Marburg virus pseudotyped entry inhibition, cell reporter | 300,000 compounds, 1.8% hits | Potency, µM (top dose mostly 37.8 µM), inactives show at the highest dose activity change, negative = inhibition, usual class: inhibitors; calls by dose curve; tested in HEK293 cells; note: potency is the fitted concentration of half-maximal effect
HCV inh: qHTS Assay for Inhibitors of Hepatitis C Virus (HCV). AID 651820, 2012. Huh7.5.1 HCVcc-Cre infection, luciferase reporter, 44 h. 340,000 compounds, 3.4% hits. Potency, µM (highest dose often 41.8 µM), inactives show at the highest dose activity change, negative = inhibition, hits mostly inhibitors; active = well fitted inhibition curve with a large enough effect; inconclusive = small, poorly fitted or top-dose-only effect, or another doubt; inactive = no such curve, though single readings can be large or run the other way; note: potency is the fitted concentration of half-maximal effect
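A cell-based infection assay in which seeded cells (1,000 per well) receive test compound after 4 h, are inoculated with HCVcc-Cre at approximately 0.5 moi, and are incubated 44 h before luminescence detection.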
FMDV inh: High Throughput Screening for Foot and Mouth Disease Virus Antivirals. FMDV antiviral cell-based qHTS. Potency, µM (series often up to 57.9 µM), inactives show at the top dose activity change, negative = inhibition, usual class: inhibitors. 410,000 compounds, 1.2% hits; calls by dose curve; tested in HEK293T cells; note: read-out not given here; potency is the fitted concentration of half-maximal effect; nearly all actives have a fitted effect of over 45% in size
The depositor's hits bear a star; ? = inconclusive; . = no result shown; + = active, no number; ! = not confirmed by another sample; [ ] = dose if it differs, or a comment. % is set by controls: 0 for no effect and ±100 for the full control effect.

SMILES | LASV entry inh | HCMV antiviral | MARV entry inh | HCV inh | FMDV inh
CCOc1ccc2nc(N(Cc3cccnc3)C(=O)c3ccco3)sc2c1 | -16%[46.1 µM] | -7 | . | . | 37%
Cc1ccc(S(=O)(=O)CCC(=O)OCC(=O)NCC(=O)Nc2c(C)cc(C)cc2C)cc1 | -11% | -10 | 9% | 21% | -20%
O=C(CCN1CCOCC1)c1ccc2c(c1)OCCO2 | -15% | -26 | 4% | 11µM* | -3%
Nc1ccc(C(=O)OCc2nc3c(ccc4ccccc43)[nH]2)cc1 | 8.9µM* | -35 | ? | ? | 9%
CCCN(CC(=O)Nc1ccc(Cl)cc1Cl)C(=O)/C=C/c1ccco1 | ? | -66* | ? | ? | 4%
Cc1ccc(OCCNCc2ccccc2)c(C)c1 | 1% | -8 | -1% | -18% | 25%
CCN1C(=NCc2ccc(OC)cc2)NC(c2cccc(F)c2)C(C(=O)OC)=C1C (configuration not stated) | . | . | 2%[14.2 µM] | . | .
O=C(O)c1ccc2c3c(cccc13)C(=O)N(c1ccccc1)C2=O | 3% | -40 | -2% | 5% | -12%
O=[N+]([O-])c1cc(-c2nnc(Nc3ccc(O)cc3)c3ccccc23)ccc1N1CCOCC1 | ? | -69* | ? | ? | 20µM*
COc1ccccc1NS(=O)(=O)c1cccc(NC(=O)c2[nH]c(C)c(C(C)=O)c2C)c1 | . | 0 | . | 13µM* | -29%
CC1(C(=O)Nc2cccc(OC(F)(F)F)c2)Cc2c(-c3ccc4c(c3)OCO4)ccnc2O1 (configuration not stated) | . | -60* | . | . | -1%
O=C(CCc1nc(-c2ccc(Cl)cc2)no1)NC1CCCCC1 | -19% | 1 | 14% | 12% | -28%
CCN(C(=O)Cn1cnc2ccccc2c1=O)C1CCS(=O)(=O)C1 (configuration not stated) | 0% | 18 | 8%[46.1 µM] | 1% | -18%
O=C(CC1CCCCC1)c1c(O)c2ccccc2oc1=O | 0% | -68* | 6% | 0% | 8%
CCN(CC)S(=O)(=O)c1ccc(/C=C/C(=O)Nc2ccc(Br)cc2F)cc1 | 1.6µM* | -73* | 6.5µM* | 2µM* | 5µM*
CCOc1ccc(OCCSc2nc(-c3ccccc3)cc(=O)[nH]2)cc1 | -18% | -104* | 16%[46.1 µM] | 6% | -13%
Cc1ccc(S(=O)(=O)N2[C@H](CC(=O)c3ccc(Cl)c(Cl)c3)OC[C@@H]2C)cc1 | . | 70 | . | . | -21%
COc1ccc(C(=O)/C(C#N)=N/Nc2ccccc2[N+](=O)[O-])cc1 | ? | -10 | ? | 4% | -17%
COc1ccc(N(CC(=O)Nc2ccc3c(c2)OCO3)S(=O)(=O)c2ccccc2)c(OC)c1 | -15% | -68* | 0% | ? | 39%
Cc1cccc(Cn2c(C)c(CNC3CCCCC3)c(C(=O)O)c2C)c1 | 18%[46.1 µM] | -31 | 4%[46.1 µM] | . | -18%
CCOC(=O)c1ccc(N2C(=O)c3n[nH]c(C)c3C2c2ccccc2)cc1 (configuration not stated) | -20% | -13 | ? | 6% | -7%
COc1cccc(/C=N/NC(=S)Nc2cccc(C(=O)O)c2)c1O | 5.8µM* | 52 | 5.8µM* | 12% | ?
CCN(Cc1cnn(C)c1)C(=O)c1cc(COc2ccc3c(c2)CCCC3)on1 | . | 15 | . | 22µM* | -2%
COC(=O)c1c(-c2ccc(Br)cc2)csc1NC(=O)Cc1ccc(OC)c(OC)c1 | 2% | ? | -20% | ? | ?
Cc1nn2c(=O)cc(COC(=O)Cc3ccccc3)nc2s1 | -2%[46.1 µM] | 6 | . | . | -7%
SMILES | LASV entry inh | HCMV antiviral | MARV entry inh | HCV inh | FMDV inh
C(=N\Nc1nc(N2CCOCC2)nc(N2CCOCC2)n1)/c1ccncc1 | -3% | 8 | ? | 2% | -8%
O=C(Nc1cccc(C(=O)O)c1)Nc1cccc2ccccc12 | ? | 20 | ? | 10% | -6%
C#CCCCCCCCCCCCC(O)CC(O)COC(C)=O (configuration not stated) | . | . | . | . | 2%
COCCN1C(=O)NC(c2ccco2)C(C(=O)OC)=C1C (configuration not stated) | . | . | 3%[14.2 µM] | . | .
CCOC(=O)CSc1nnc(NC(=O)c2cc([N+](=O)[O-])cc([N+](=O)[O-])c2)s1 | 19% | -10 | -1% | 1% | 35µM*
Cc1ccc(S(=O)(=O)N(CC(=O)Nc2cccc([N+](=O)[O-])c2)C2CCCCC2)cc1 | ? | ? | ? | -16% | -7%
NC(=O)CC(NC(=O)Cc1ccc(Br)cc1)c1ccc(NC2CCN(Cc3ccccc3)CC2)c([N+](=O)[O-])c1 (configuration not stated) | . | -93* | . | 2% | 9%
NC(=O)c1ccc(NCCc2ccco2)cc1 | . | 1 | . | . | 10%
O=C(CS(=O)(=O)Cc1ccccc1)Nc1ccccn1 | -5% | -102* | 15% | -6% | 13%
COc1cc(/C=N/Nc2nc(Nc3ccccc3)nc(-n3nc(C)cc3C)n2)cc(OC)c1OC | 16µM* | -12 | 7.3µM* | 2.8µM* | -12%
Cc1ccc(OCCC(=O)OCC(=O)Nc2ccc3[nH]c(=O)[nH]c3c2)cc1 | -1% | -5 | 0% | 5% | -8%
COc1ccccc1N1CCN(C(=O)c2ccc(-c3ccc(Cl)cc3)o2)CC1 | . | -12 | . | 3.2µM* | -21%
COCCNC(=O)C12CC3CC(CC(Cl)(C3)C1)C2 | 17% | 19 | 4% | 5% | -13%
O=C(NCc1ccco1)c1nc2c(nnn2Cc2ccccc2Cl)c(=O)[nH]1 | 13µM* | -98* | ? | ? | .
C#CCCCO/N=C1\C[C@@H](O)[C@@H](O)[C@@H]2[C@@H]3C(=O)N(C[C@@H]4CCCO4)C(=O)[C@@H]3CC[C@H]12 | . | . | 4%[14.2 µM] | . | .
O=C(COc1cccc2ccccc12)N/N=C/c1ccc(Sc2nc3ccccc3s2)o1 | -28% | 66 | -30% | ? | -9%
CC1=CC[C@@H](C)O[C@@]2(C1)C(=O)Nc1cccc(Br)c12 | ? | . | -15%[14.2 µM] | . | .
CCn1c(SCc2nc3scc(-c4ccccc4)c3c(=O)[nH]2)nnc1-c1ccc(Cl)cc1 | 6% | -7 | ? | -2% | ?
COc1ccc(S(=O)(=O)N(CC(=O)Nc2cccnc2)c2ccc(Cl)cc2)cc1 | ? | -104* | -6%[46.1 µM] | . | -6%
COc1ccc(C(=O)NCCN2CCCC2)cc1 | -4% | 36 | -17% | -3% | -8%
O=C1OCC2=C1C(c1ccc(F)cc1)c1cc3c(cc1N2)OCO3 (configuration not stated) | ? | -93* | ? | ? | ?
Cn1c(=O)oc2cc(S(=O)(=O)N3CCCC(C(=O)N4CCN(c5ccccc5F)CC4)C3)ccc21 (configuration not stated) | 5%[46.1 µM] | -6 | 1%[46.1 µM] | . | 20µM*
CC(=Nc1ccc(C)cc1)c1sc2ccccc2c1O | ? | 11 | ? | 13µM* | .
COc1ccc(-c2c[n+]3c(n2-c2ccccc2)CCCCC3)cc1 | -23% | -96* | ? | 4% | ?
